Experimental data as given in PubChem BioAssay.
Inconclusive results are not listed. The source made the active and inactive calls.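 The calls were made as follows, unless noted: active = viability at or below 30% in both replicate assays; inconclusive = viability at or below 30% in just one of the two assays; inactive = the rest.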

What was measured:
[1] = Her2 expression decrease, cell viability multiplex – SKBR3 breast tumor cells, AlphaScreen, ATP viability, primary screen (AID 461;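 active = Her2 level under about 52% in both replicate screens, with viability over 70% of control, limit read from the data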;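 as to Her2 level: lower value means less Her2 protein in the cells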;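 as to viability: percent of carrier control wells set as 100% viability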); conditions: SKBR3 Her2 protein level, 18-24 h, measured here: SKBR3 viability, ATP luminescence, at 10 µM
[2] = target: Receptor tyrosine-protein kinase erbB-2 (Homo sapiens) (UniProt P04626); assay: as above; conditions: 18-24 h, at 10 µM, stronger effect = lower value
Receptor tyrosine-protein kinase erbB-2 (Homo sapiens), sequence (P04626 whole entry, looked up): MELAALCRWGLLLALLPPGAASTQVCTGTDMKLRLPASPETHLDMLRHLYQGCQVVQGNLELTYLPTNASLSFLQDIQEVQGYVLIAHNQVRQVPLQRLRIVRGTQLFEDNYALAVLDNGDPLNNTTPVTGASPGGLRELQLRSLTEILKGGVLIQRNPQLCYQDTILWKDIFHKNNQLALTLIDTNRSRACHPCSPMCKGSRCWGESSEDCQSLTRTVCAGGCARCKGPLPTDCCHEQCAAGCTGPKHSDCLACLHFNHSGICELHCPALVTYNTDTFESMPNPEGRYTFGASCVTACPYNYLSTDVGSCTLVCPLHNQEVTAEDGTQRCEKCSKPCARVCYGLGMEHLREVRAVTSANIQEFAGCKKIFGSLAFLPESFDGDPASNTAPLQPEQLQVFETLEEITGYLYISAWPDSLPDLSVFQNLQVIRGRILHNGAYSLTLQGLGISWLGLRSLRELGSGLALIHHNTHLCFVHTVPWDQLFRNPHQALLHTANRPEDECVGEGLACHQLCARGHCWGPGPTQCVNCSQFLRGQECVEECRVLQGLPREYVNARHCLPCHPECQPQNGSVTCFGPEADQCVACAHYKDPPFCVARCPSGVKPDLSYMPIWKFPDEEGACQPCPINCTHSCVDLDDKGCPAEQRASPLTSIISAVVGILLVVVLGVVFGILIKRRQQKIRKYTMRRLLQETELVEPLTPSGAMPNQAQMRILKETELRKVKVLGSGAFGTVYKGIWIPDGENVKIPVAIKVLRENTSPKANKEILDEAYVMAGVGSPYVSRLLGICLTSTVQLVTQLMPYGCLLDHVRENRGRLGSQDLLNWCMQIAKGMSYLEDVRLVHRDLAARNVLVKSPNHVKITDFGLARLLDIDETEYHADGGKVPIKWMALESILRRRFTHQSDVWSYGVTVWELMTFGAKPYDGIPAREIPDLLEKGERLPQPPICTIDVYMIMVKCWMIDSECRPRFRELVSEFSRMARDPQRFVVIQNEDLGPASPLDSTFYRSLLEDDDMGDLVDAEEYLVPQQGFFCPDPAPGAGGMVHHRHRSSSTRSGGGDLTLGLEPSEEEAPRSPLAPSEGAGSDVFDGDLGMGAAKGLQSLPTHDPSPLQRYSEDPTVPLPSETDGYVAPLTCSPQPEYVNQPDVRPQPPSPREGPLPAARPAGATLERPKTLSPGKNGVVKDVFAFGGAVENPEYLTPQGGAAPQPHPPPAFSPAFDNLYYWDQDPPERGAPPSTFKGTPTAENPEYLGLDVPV

[3] = reduced viability of SK-BR-3 breast cancer cells – cell-based, 24 h, human, pilot screen (AID 572;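 active = viability at or below 10% of carrier control in both of two separate runs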;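 also: compound exposure lasted between 18 and 24 h rather than exactly 24 h; 100% = carrier-treated control wells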); conditions: SK-BR-3 viability, CellTiter-Glo luminescence, at 10 µM, stronger effect = lower value
[4] = HUVEC growth inhibition – cell-based, human, primary screen (AID 575); conditions: HUVEC proliferation, CellTiter-Glo luminescence, 72 h; at 10 µM; stronger effect = lower value;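 also: 100% = median of untreated cell wells with 0.1% DMSO on each plate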
[5] = H69AR cell proliferation blockers – human, duplicate replicates, primary screen (AID 580;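 active = viability at or under a set limit in both replicates, limit being median viability minus 3 SD, cut at about 48% in these data, passing the limit was not always enough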;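 also: 100% = mean luminescence of untreated wells and 0% = no signal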); conditions: H69AR lung tumor cells viability, ATP luminescence, 72 h; at 10 µM; stronger effect = lower value
[6] = MRP1 drug-resistance reversers in H69AR cells – cell-based, doxorubicin co-treatment, pilot screen (AID 601;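 active = viability loss from added drug above about 55%, and viability with drug at most 40%, in both replicates, limit read from the data, passing the limit was not always enough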); conditions: CellTiter-Glo, 72 h, at 10 µM; for differential viability (reversal): stronger effect = higher value
[7] = yeast transport mutant growth inhibition pilot in 384-well plates, post-Golgi transport modulator project (AID 636; in the data active = inhibition above about 31%); conditions: absorbance 615 nm, about 18 h, stronger effect = higher value
[8] = growth suppression of yeast trafficking mutant, preliminary HTS, modulators of trafficking downstream of Golgi apparatus project, 1536-format plate, OD 615 nm (AID 637; in the data active = inhibition above about 30%); conditions: yeast transport mutant growth, absorbance 615 nm, 18 h; stronger effect = higher value
[9] = S. cerevisiae growth inhibition in permissive medium (OD615), pilot counter-assay for S. cerevisiae lifespan shortening project, permissive growth control (AID 705;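 active = growth inhibition above 25% in both replicates, a cutoff set 3 SD above the mean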); conditions: OD615, 24 h, at 10 µM, stronger effect = higher value
[10] = S. cerevisiae growth inhibition in restrictive medium, OD615, pilot screen, restrictive growth control, yeast lifespan reduction project (AID 706;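 active = growth inhibition above a set limit, 3 SD over mean compound inhibition, in both replicates, cut at about 43% in these data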;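 also: modified DeaD lifespan yeast strain shifted to restrictive glucose medium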); conditions: OD615, 48 h, at 10 µM, stronger effect = higher value
[11] = doxorubicin toxicity protection in MRP-1 cells – H69AR cells, CellTiter-Glo, duplicate, MRP-1 activator project, pilot screen (AID 807;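 active = viability increase at or above a cutoff of the median across tested compounds plus 3 SD, cut at about 8.5% in these data, passing the limit was not always enough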;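 also: compound pretreatment 18-22 h then 72 h combined with doxorubicin; 0% = doxorubicin alone and 100% = vehicle without doxorubicin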); conditions: H69AR viability with doxorubicin, CellTiter-Glo luminescence; at 10 µM; stronger effect = higher value
[12] = viability of HCT116 without oncogenic beta-catenin – human colon tumor cells, pilot screen (AID 823;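 active = cell viability at or below a set limit in both duplicate runs, the limit being the all-compound median minus 4 SD, cut at about 23% in these data, passing the limit was not always enough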;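 also: 0% = wells killed by 20 µM Hyamine and 100% = untreated DMSO cell wells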); conditions: HCT116 beta-catenin knockout viability, CellTiter-Glo, 60 h; at 10 µM; stronger effect = lower value
[13] = viability of PTEN-null HCT116 cells – cell-based, HCT116 clonal line, CellTiter-Glo, pilot screen (AID 824;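 active = viability at or below 27.92% in each of two runs, the all-compound median minus 4 SD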;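 also: 0% = 20 µM Hyamine control and 100% = vehicle cell control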); conditions: HCT116 PTEN-deleted viability, 60 h, at 10 µM, stronger effect = lower value
[14] = RAM pathway blockade in budding yeast – dse1pr::URA3 reporter, 5-FOA selection, pilot screen (AID 869;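 active = inhibition over a set limit, the all-compound mean plus 3 SD, in both replicate runs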;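 also: 0% = DMSO wells with no growth and 100% = 10 µM 1-NA-PP1 with full growth; RAM network block rescues cells from 5-FOA so hits raise OD615 growth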); conditions: S. cerevisiae dse1pr::URA3 5-FOA growth, OD615, 2 d; at 10 µM; stronger effect = higher value; strain carries analog-sensitive mutant Cbk1 kinase
[15] = RAM signaling pathway blockade in yeast – S. cerevisiae, Pdr1DBD-CYC8 efflux-inhibited sensitized strain, primary screen (AID 1298;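 active = RAM network inhibition above 8.4% in each of two replicates, 3 SD over the compound average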;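 also: 0% = DMSO untreated cells without growth and 100% = 10 µM 1-NA-PP1 full growth; higher means more yeast growth rescued from 5-FOA killing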); conditions: S. cerevisiae cbk1-as DSE1-URA3 strain, 5-FOA growth OD615, 2 d; at 50 µM; stronger effect = higher value
[16] = H69AR cells + 2 uM doxorubicin, measured here: viability with 2 uM doxorubicin, stronger effect = lower value
[17] = H69AR cells, compound alone cytotoxicity

SMILES | viability [1] [%] | Her2 level [2] | viability [3] | viability [4] | viability [5] | differential viability (reversal) ([6]; H69AR cells + 2 uM doxorubicin) | viability [6, 16] [%] | viability [6, 17] [%] | inhibition [7] | inhibition [8] | growth inhibition [9] | growth inhibition [10] | viability increase [11] | viability [12] | viability [13] | inhibition [14] | RAM network inhibition [15]
COc1cccc(-c2nnc(NC(C)=O)o2)c1 | 93.5 | 99.5% (inactive) | 93.5% (inactive) | 103% (inactive) | 98.8% (inactive) | 7.19% (inactive) | 91.6 | 98.8 | -5.47% (inactive) | -4.33% (inactive) | -0.545% (inactive) | 1.75% (inactive) | -1% (inactive) | 101% (inactive) | 105% (inactive) | 1.76% (inactive) | 1.45% (inactive)
O=C(CCN1C(=O)c2ccccc2C1=O)NCCN1CCOCC1 | 105 | 119% (inactive) | 105% (inactive) | 86.3% (inactive) | 95.3% (inactive) | -5.16% (inactive) | 101 | 95.3 | 1.95% (inactive) | -9.5% (inactive) | -11.9% (inactive) | -6.59% (inactive) | 0.61% (inactive) | 93.8% (inactive) | 104% (inactive) | 0.42% (inactive) | 2.35% (inactive)
C=CCn1c(SCc2cccc(C#N)c2)nnc1-c1ccccc1O | 86.5 | 102% (inactive) | 86.5% (inactive) | 85.9% (inactive) | 92.4% (inactive) | 0.595% (inactive) | 91.8 | 92.4 | -4.4% (inactive) | -1.5% (inactive) | 4.16% (inactive) | 3.15% (inactive) | -4.01% (inactive) | 96.2% (inactive) | 88.4% (inactive) | 2.62% (inactive) | 8.45% (inactive)
COc1ccc(C2CC(c3ccc(Cl)cc3Cl)Nc3nc(N)nn32)cc1 (stereo not drawn) | 94 | 92% (inactive) | 94% (inactive) | 115% (inactive) | 94% (inactive) | 3.8% (inactive) | 90.2 | 94 | -1.67% (inactive) | -0.5% (inactive) | 12.9% (inactive) | 31.5% (inactive) | 0.19% (inactive) | 85.3% (inactive) | 73.3% (inactive) | 2.17% (inactive) | 8.01% (inactive)
CCCSCCCNC(=O)Cn1cc2c(n1)CCC(C)C2 (stereo not drawn) | 99.5 | 106% (inactive) | 99.5% (inactive) | 101% (inactive) | 98.8% (inactive) | 7.85% (inactive) | 91 | 98.8 | 4.49% (inactive) | -0.67% (inactive) | 3.59% (inactive) | 1.5% (inactive) | -0.9% (inactive) | 102% (inactive) | 95.7% (inactive) | 0.775% (inactive) | 1.33% (inactive)
O=C(CSc1nnc(Cn2c(=O)sc3ccccc32)n1-c1ccccc1)NCC1CCCO1 (stereo not drawn) | 80.5 | 108% (inactive) | 80.5% (inactive) | 82.3% (inactive) | 99.8% (inactive) | 12.6% (inactive) | 87.2 | 99.8 | -1.92% (inactive) | 0.83% (inactive) | -4.79% (inactive) | 10.2% (inactive) | -2.08% (inactive) | 99.1% (inactive) | 98.6% (inactive) | 1.41% (inactive) | 0.47% (inactive)
CCOC(=O)N1CCC(NC(=O)C2CCN(S(=O)(=O)c3cccc4cccnc34)CC2)CC1 | 90.5 | 97.5% (inactive) | 90.5% (inactive) | 97.6% (inactive) | 94.8% (inactive) | -6.25% (inactive) | 101 | 94.8 | -3.07% (inactive) | -3.33% (inactive) | -5.04% (inactive) | 3.31% (inactive) | 0.29% (inactive) | 91.4% (inactive) | 92.9% (inactive) | 1.02% (inactive) | 1.81% (inactive)
COc1ccc(C(NC(=O)c2ccco2)c2ccc(OC)c(OC)c2)cc1 (stereo not drawn) | 93 | 84% (inactive) | 93% (inactive) | 89.2% (inactive) | 96.2% (inactive) | 15.1% (inactive) | 81.1 | 96.2 | -8.11% (inactive) | -3.17% (inactive) | -14.2% (inactive) | -19.3% (inactive) | -4.05% (inactive) | 98.2% (inactive) | 96.4% (inactive) | 1.3% (inactive) | 2.41% (inactive)
COC(=O)CN1C(=O)CC(C)(C)S(=O)c2ccccc21 (stereo not drawn) | 114 | 110% (inactive) | 114% (inactive) | 118% (inactive) | 99.3% (inactive) | 8.85% (inactive) | 90.4 | 99.3 | -4.4% (inactive) | 16.3% (inactive) | -14.5% (inactive) | -3.88% (inactive) | -0.45% (inactive) | 107% (inactive) | 99.7% (inactive) | 0.32% (inactive) | 2.09% (inactive)
